Screens as filed in PubChem.
LYPLA1 counter – LYPLA1 (human) inhibition in PME1 counter-screen. recombinant LYPLA1, FP-Rh probe fluorescence polarization. inhibition, % at 5.9 µM. 0.16% of 320,000 active. AID 2174;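 active = inhibition above the mean of all tested compounds plus 3 SD, set per campaign, cut at about 14% in these data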;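 note: inhibitors block serine hydrolase probe labeling of LYPLA1 so polarization falls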
Target sequence (O75608 whole entry, looked up): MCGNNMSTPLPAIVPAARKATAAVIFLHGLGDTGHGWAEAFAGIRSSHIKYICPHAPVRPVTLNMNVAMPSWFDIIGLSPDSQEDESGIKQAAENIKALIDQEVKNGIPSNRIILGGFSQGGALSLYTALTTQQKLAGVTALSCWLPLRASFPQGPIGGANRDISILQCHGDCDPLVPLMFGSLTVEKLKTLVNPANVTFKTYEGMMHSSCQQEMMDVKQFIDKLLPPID
p97 inhibitor – human p97 ATPase inhibition. P55072. recombinant p97 ATPase, Kinase-Glo ATP luminescence, 3 h. inhibition, % at 8 µM. 0.42% of 220,000 active; in the data active = inhibition above about 15%
Rin1 Abl inh – blocks binding of human Rin1 to Abl. TR-FRET Rin1/Abl binding, biochemical. inhibition, % at 7.35 µM. 0.4% of 360,000 active. AID 588664; in the data active = inhibition above about 5%, passing the limit was not always enough
PREPL inh – inhibitors of human prolyl oligopeptidase-like enzyme PREPL; inhibition, % at 5.96 µM; recombinant PREPL, fluorescence polarization activity-based probe; Q4J6C6; 0.68% of 320,000 active; in the data active = inhibition above about 43%
Hck-Nef inh – human Hck-Nef kinase inhibition; P08631; Recombinant Hck-YEEI plus Nef, Z-Lyte FRET kinase assay; inhibition, % at 20 µM; 0.68% of 220,000 active; AID 463187;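 active = Hck-Nef kinase inhibition above about 50%, limit read from the data; inactive = inhibition below that limit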
LYPLA2 inh – blocks human lysophospholipase 2, a PME1 counter-screen. 0.38% of 320,000 active. AID 2177. recombinant LYPLA2, FP-Rh probe fluorescence polarization. inhibition, % at 5.9 µM. O95372;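 active = inhibition above the screen-wide mean plus 3 SD, limit set per campaign, cut at about 26% in these data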
Target sequence (O95372 whole entry, looked up): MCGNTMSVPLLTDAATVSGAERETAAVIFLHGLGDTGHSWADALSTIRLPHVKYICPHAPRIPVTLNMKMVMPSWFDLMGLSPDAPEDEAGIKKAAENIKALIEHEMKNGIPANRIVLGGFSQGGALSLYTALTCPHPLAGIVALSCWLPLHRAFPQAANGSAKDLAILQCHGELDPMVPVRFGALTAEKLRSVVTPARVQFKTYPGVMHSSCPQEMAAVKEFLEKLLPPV
LYPLA1 confirm – LYPLA1 (human) inhibition, confirmation counter-screen. shares compounds with LYPLA1 counter. inhibition, % at 5.9 µM. 69% of 480 active. recombinant LYPLA1, FP-Rh probe fluorescence polarization;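 active = mean inhibition across replicates above the hit cutoff set in the primary screen, cut at about 15% in these data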;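 note: loss of FP-Rh probe labeling of LYPLA1 seen as lower polarization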
Large screens that a line does not name were inactive (follow-up assays come after a bar, where shown). An excerpt weighted towards active compounds, which were near 1.7% of everything screened.

COc1cc(NC(=O)C2CCC(CNc3c(N4CCC(C)CC4)c(=O)c3=O)CC2)cc(OC)c1 (stereo not given)	LYPLA1 counter 39 | LYPLA1 confirm 40
COc1ccc(-c2nnc(Nc3nc4c(OC)cccc4s3)o2)cc1	LYPLA1 counter 17 | LYPLA1 confirm 41
CCOC(=O)c1sc2cc([N+](=O)[O-])cc(SCC(=O)OC)c2c1N	LYPLA1 counter 15 | LYPLA1 confirm 29
N#Cc1ccccc1OCCCN1CCC(Cc2ccccc2)CC1	LYPLA1 counter 59 (no result: p97 inhibitor, Hck-Nef inh) | LYPLA1 confirm 56
NC(=S)N/N=C/c1ccc2ccccc2c1	none
CC1Cc2cc(S(=O)(=O)N3CCC(C(=O)N(C)Cc4ccco4)CC3)ccc2N1C(=O)C1CCC1 (stereo not given)	LYPLA1 counter 19 (no result: p97 inhibitor, Hck-Nef inh) | LYPLA1 confirm 29
Cc1ccc(C(=O)Nn2c(N)c(S(=O)(=O)c3ccc(C)cc3)c3nc4ccccc4nc32)cc1	none
CCN(CC)S(=O)(=O)c1cccc(-c2nnc(SCc3nc4ccccc4s3)o2)c1	LYPLA1 counter 14 | LYPLA1 confirm 21
CCCCC/C=N/NC(=O)c1[nH]c2ccc([N+](=O)[O-])cc2c1C	LYPLA1 counter 15 | LYPLA1 confirm 40
CCN(CC)c1ccc(/C=N/N2CCOCC2)cc1	none
NC(=O)c1cc(S(=O)(=O)NCc2cccc(Br)c2)cs1	LYPLA1 counter 15 (no result: p97 inhibitor, Hck-Nef inh) | LYPLA1 confirm inactive
O=C(O)C(SC(C(=O)O)c1ccccc1)c1ccccc1 (stereo not given)	none (no result: LYPLA1 counter, p97 inhibitor, PREPL inh, Hck-Nef inh, LYPLA2 inh)
CCOC(=O)C1CCCN(Cc2ccc(O)c(OC)c2)C1 (stereo not given)	none
O=C(NCc1cc([N+](=O)[O-])ccc1O)c1cc(-c2ccncc2)nc2ccccc12	none (no result: p97 inhibitor, Hck-Nef inh)
CC(CN1CC(=O)NC(=O)C1)N1CC(=O)NC(=O)C1 (stereo not given)	none (no result: LYPLA1 counter, p97 inhibitor, PREPL inh, Hck-Nef inh, LYPLA2 inh)
COc1ccc(NC(=O)C2CCC(CNc3c(N4CCC(C)CC4)c(=O)c3=O)CC2)cc1OC (stereo not given)	LYPLA1 counter 24 | LYPLA1 confirm 26
Cc1ccc(C2(COC(=O)C(C)C)CO2)c(OC(=O)C(C)C)c1 (stereo not given)	LYPLA1 counter 29 (no result: p97 inhibitor) | LYPLA1 confirm inactive
CC1CCCC(NC(=O)c2ccc3c(c2)NC(=O)CS3)C1C (stereo not given)	none (no result: p97 inhibitor, Hck-Nef inh)
Cc1cccn2c(=O)c3cc(C#N)c(=O)n(-c4c(C)n(C)n(-c5ccccc5)c4=O)c3nc12	none
COCCCC1CCN(C(=O)CCc2nnc(CCCCc3ccccc3)o2)CC1	LYPLA1 counter 17 | LYPLA1 confirm 17
CC1=NN(c2ccccc2)C(=O)/C1=C\c1c(C)[nH]n(-c2ccccc2)c1=O	none
c1ccc(-c2nc(NCC3CCCO3)c3ccccc3n2)nc1 (stereo not given)	none
Cc1ccc(C(=O)Cn2nnc(-c3cccs3)n2)cc1	none
C/C(=N\NC(=O)c1cccc(Cl)c1)C1C(=O)c2ccccc2C1=O	LYPLA1 counter 24 | LYPLA1 confirm 28
CC(=O)c1cccc(NC(=S)N2CCN(S(=O)(=O)c3ccccc3)CC2)c1	none (no result: LYPLA1 counter, p97 inhibitor, PREPL inh, Hck-Nef inh, LYPLA2 inh)
COC(=O)c1cccc(NC(=O)c2ccc3c(c2)C(=O)N(Cc2cccnc2)C3=O)c1	LYPLA1 counter 20 (no result: p97 inhibitor, Hck-Nef inh) | LYPLA1 confirm 19
CSc1nsc(/C=C/Nc2ccc(F)cc2)c1C#N	none
CNC(=S)N1N=C(c2ccc(Br)cc2)CC1c1ccc(Br)cc1 (stereo not given)	none
COc1cc(NC(=O)C2CCC(CNc3c(N4CCCCC4)c(=O)c3=O)CC2)cc(OC)c1 (stereo not given)	LYPLA1 counter 24 | LYPLA1 confirm 31
NC(=O)C1=C[C@H](c2ccc(C(F)(F)F)cc2)C[C@H](OCc2ccc(CO)cc2)O1	LYPLA1 counter 30 | LYPLA1 confirm 34
CC1(C)N=C(N)N=C(N)N1c1cc(Cl)ccc1Cl	none (no result: LYPLA1 counter, p97 inhibitor, PREPL inh, Hck-Nef inh, LYPLA2 inh)
O=[N+]([O-])c1cccc(OCCCN2CCC(Cc3ccccc3)CC2)c1	LYPLA1 counter 16, LYPLA2 inh 32 (no result: p97 inhibitor, Hck-Nef inh) | LYPLA1 confirm 20
COc1ccc(CNC(=O)Cn2ccc3cc(S(=O)(=O)N4CCCC4)ccc32)cc1OC	LYPLA1 counter 24 (no result: p97 inhibitor, Hck-Nef inh) | LYPLA1 confirm inactive
Cc1cc2oc(=O)cc(CN3CCN(C/C=C/c4ccccc4)CC3)c2cc1O	LYPLA1 counter 20 | LYPLA1 confirm 18
CC1=NN(c2ccccc2)C(=O)/C1=C/c1c(O)n(-c2ccc(F)c(Cl)c2)[nH]c1=O	LYPLA1 counter 26 (no result: Rin1 Abl inh) | LYPLA1 confirm inactive
CC(=O)c1sc(NC(=O)C2CCN(C(=O)c3ccc(F)cc3)CC2)nc1-c1ccccc1	LYPLA1 counter 20 (no result: p97 inhibitor, Hck-Nef inh) | LYPLA1 confirm 29
N#Cc1cc2c(=O)n3ccccc3nc2n(CC2CCCO2)c1=N (stereo not given)	none (no result: LYPLA1 counter, Rin1 Abl inh, PREPL inh, LYPLA2 inh)
CC(C#N)(CCc1ccccn1)CCc1ccccn1	none (no result: LYPLA1 counter, p97 inhibitor, PREPL inh, Hck-Nef inh, LYPLA2 inh)
Cc1ccc(NC(=S)N/N=C2\CC(C)(C)Oc3ccc(O)cc32)cc1	none
OCCN(CCO)c1ccc(C(c2ccccc2Cl)c2ccc(N(CCO)CCO)cc2Cl)c(Cl)c1	LYPLA1 counter 15 | LYPLA1 confirm 17
COc1ccc(C)cc1S(=O)(=O)N1CCCC(C(=O)NC2CC2)C1 (stereo not given)	none (no result: p97 inhibitor, Hck-Nef inh)
O=P1(Nn2cnnc2)C=C(c2ccccc2)OC(c2ccccc2)=C1	LYPLA1 counter 17 | LYPLA1 confirm inactive
CCOC(=O)C1=C(C)N[C@@]2(O)c3ccccc3C(=O)[C@@]12O	none
CC(C)(C)OC(=O)NCCc1nnc(SCc2c(Cl)cccc2Cl)o1	none
O=c1ccc2ccc(Oc3ccc([N+](=O)[O-])cc3[N+](=O)[O-])cc2o1	LYPLA1 counter 40, LYPLA2 inh 58 (no result: Rin1 Abl inh) | LYPLA1 confirm 40
CC1Cc2cc(S(=O)(=O)N3CCCCC3)ccc2N1C(=O)C1CCC1 (stereo not given)	LYPLA1 counter 19 (no result: p97 inhibitor, Hck-Nef inh) | LYPLA1 confirm 24
CC1CCN(S(=O)(=O)c2ccc3c(c2)CC(C)N3C(=O)C2CCC2)CC1 (stereo not given)	LYPLA1 counter 25 (no result: p97 inhibitor, Hck-Nef inh) | LYPLA1 confirm 34
CS(=O)(=O)c1ccc2nc(NC(=O)c3ccc(Cn4cc(Br)cn4)o3)sc2c1	none (no result: p97 inhibitor, Hck-Nef inh)
O=C(c1ccc(Cl)cc1)C1CCN(C(=S)Nc2ccccc2)CC1	none (no result: LYPLA1 counter, p97 inhibitor, PREPL inh, Hck-Nef inh, LYPLA2 inh)
CCOc1cc(CN2CCCC(C(=O)c3cccc(C(F)(F)F)c3)C2)ccc1O (stereo not given)	LYPLA1 counter 35 | LYPLA1 confirm 42
